# Where “and” joins values, the source holds several entries; their conditions need not be identical. Equal entries are not always repeated. The panel holds about 79,000 compounds, 15% with a hit somewhere; the sample as a whole holds those more often. A number with no mark means an inactive call. Calls of active or inactive are those of the source. No stated cut-off is given here; in the data, active means growth inhibition above about 70%; inactive means the rest. Where a SMILES comes first, the peptide text is derived from it. [ ]: non-standard residue; d: D form. The star is where a group is joined. ξ: configuration not given here. ξL = CC(C)CC(N)C(=O)O; ClAc = O=C(CCl)*
# Legend:
# [1] = NCI Yeast Anticancer Drug Screen. Data for the mec2-1 strain (AID 157); details: S. cerevisiae mec2-1 strain, at 50.0 µM, stronger effect = higher value
# Outline: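 Yeast mec2-1 mutant treated with compound. Readout: growth inhibition vs vehicle controls.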
# [2] = NCI Yeast Anticancer Drug Screen. Data for the sgs1 mgt1 strain (AID 161);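 further: 0% = growth of cultures given vehicle only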; details: S. cerevisiae sgs1 mgt1 strain, at 50.0 µM, stronger effect = higher value
# Outline: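 Test agents were incubated with a DNA-repair-mutant yeast strain. Growth was then read and compared against vehicle-treated controls.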
# [3] = NCI Yeast Anticancer Drug Screen. Data for the cln2 rad14 strain (AID 165);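 further: 0% = growth equal to vehicle treated cultures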; details: S. cerevisiae cln2 rad14 strain, at 50.0 µM, stronger effect = higher value
# Outline: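 cln2 rad14 yeast strain; compound exposure; growth inhibition read vs vehicle controls.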
# [4] = NCI Yeast Anticancer Drug Screen. Data for the bub3 strain (AID 167); details: S. cerevisiae bub3 mutant strain, at 50.0 µM, stronger effect = higher value
# Outline: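 Whole-cell yeast assay. The mutant strain was incubated with compounds, and growth inhibition was determined by comparison with vehicle-treated cells.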
# [5] = NCI Yeast Anticancer Drug Screen. Data for the mlh1 rad18 strain (AID 175); details: S. cerevisiae mlh1 rad18 strain growth inhibition; at 50.0 µM; stronger effect = higher value
# Outline: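 Yeast w/ defined DNA-repair lesions; compound exposure; growth vs vehicle controls → % inhibition.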
# [6] = NCI Yeast Anticancer Drug Screen. Data for the rad50 strain (AID 155);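 further: 0% = growth of vehicle-only cultures of the same strain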; details: S. cerevisiae rad50 strain growth inhibition; at 50.0 µM; stronger effect = higher value
# Outline: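 Growth of the mutant yeast was measured after compound exposure and referenced to vehicle-treated cultures.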
structure (smiles),measurement,setting,value
OCc1ccccn1,growth inhibition,[1],3.45%
same,growth inhibition,[2],-4.65%
same,growth inhibition,[3],-0.25%
same,growth inhibition,[4],-3.95%
same,growth inhibition,[5],16.7%
Cc1ccc(CNc2ccc(F)cc2)cc1,growth inhibition,[6],29.9%
same,growth inhibition,[5],19.8%
CC(CN1CCCC1)C(O)(Cc1ccccc1)c1ccccc1 (stereo not given),growth inhibition,[6],-0.05%
same,growth inhibition,[5],-4.15%
Cc1ccc(S(=O)(=O)N2CCC(O)(c3ccccc3)CC2)cc1,growth inhibition,[6],-3.05%
same,growth inhibition,[5],-2.7%
Nc1ccc(I)cc1Cl,growth inhibition,[6],15.8%
same,growth inhibition,[5],24.4%
Cc1ccc2c(sc(-c3ccc4c(c3)sc(-c3ccc5c(c3)sc(-c3ccc(N(C)C)cc3)[n+]5C)[n+]4C)[n+]2C)c1S(=O)(=O)O (tested in a mixture with another compound),growth inhibition,[1],22.3%
same,growth inhibition,[2],46.4%
same,growth inhibition,[3],40.1%
same,growth inhibition,[4],35%
same,growth inhibition,[5],70.4% (active)
O=C(O)c1ccc(NCn2c(=S)[nH]c3ccccc32)cc1O,growth inhibition,[6],-7.6%
same,growth inhibition,[5],-16.2%
C(=N\N=C\c1c[nH]c2ccccc12)/c1c[nH]c2ccccc12,growth inhibition,[1],-21.9%
same,growth inhibition,[5],0.25%
CC(=O)NC(C(=O)O)C(C)C.CC(=O)NC(C(=O)O)C(C)C.[NH-]C1CCCCC1[NH-].[Pt+2] (stereo not given),growth inhibition,[5],7.05% and 50%
CC(O)Cn1cnc2c1c(=O)n(C)c(=O)n2C (stereo not given),growth inhibition,[5],-30.1%
Nc1ccc2ccc(N)cc2c1,growth inhibition,[5],-33.1%
NCCSC(C[N+](=O)[O-])c1ccccc1Cl (stereo not given),growth inhibition,[5],87.4% (active)
OCCOCCOCCOCCO,growth inhibition,[3],-48.1%
CC(C)CC(NC(=O)CCl)C(=O)NCC(=O)O (stereo not given) (ClAc-[ξL]-Gly-OH),growth inhibition,[1],9.65%
same,growth inhibition,[5],-3.75%
CC1OC(Oc2c(-c3cc(O)c(O)c(O)c3)oc3cc(O)cc(O)c3c2=O)C(O)C(O)C1O (stereo not given),growth inhibition,[3],9.75%
same,growth inhibition,[4],-21.2%
same,growth inhibition,[5],-13.6%
Nc1ccccc1SC1CC(=O)N(c2cccc3ccccc23)C1=O (stereo not given),growth inhibition,[1],-7.6%
same,growth inhibition,[5],-12.8%
O=[N+]([O-])c1cccc(C=Nc2cccc(C(F)(F)F)c2)c1,growth inhibition,[1],4.35%
same,growth inhibition,[5],-12.2%
O=C1CCCCCC2=NC12 (stereo not given),growth inhibition,[5],-25.6%
COc1ccc(-c2cc(=O)c3c(ccc4ccccc43)o2)cc1,growth inhibition,[1],3.4%
same,growth inhibition,[5],7%
CC(C)n1c2c([n+](C)c1/C=C/c1ccccc1)C(=O)c1ccccc1C2=O,growth inhibition,[2],89.9% (active)
same,growth inhibition,[3],88.9% (active)
same,growth inhibition,[4],50.4%
CN(C)c1ccc2c(Nc3ccc(NS(C)(=O)=O)cc3)c3ccc(N(C)C)cc3nc2c1,growth inhibition,[5],65.6%
CC(=N\N=C\c1ccccn1)/C(C)=N/N=C/c1ccccn1,growth inhibition,[2],-4.4%
same,growth inhibition,[3],30.6%
same,growth inhibition,[4],-14.2%
same,growth inhibition,[5],-53.3%
N#CCS(=O)(=O)c1cccc[n+]1[O-],growth inhibition,[5],-37.5%
COc1ccc(C(C(N)=O)N2CCCC2)cc1 (stereo not given),growth inhibition,[1],-19.6%
same,growth inhibition,[5],16.6%
Cc1c(CNc2ccc(C(=O)NC(CC(=O)O)C(=O)O)cc2)ccc2nc(N)nc(N)c12 (stereo not given),growth inhibition,[2],47.8%
same,growth inhibition,[3],9.35%
same,growth inhibition,[4],16.4%
O=C(O)C(=O)C(O)C(O)C(O)CO.O=C(O)C(=O)C(O)C(O)C(O)CO.[NH-]C1CCCCC1[NH-].[Pt+2] (stereo not given),growth inhibition,[5],-53.1%
O=C(O)C(O)C(O)C(OC1OC(CO)C(O)C(O)C1O)C(O)CO.O=C(O)C(O)C(O)C(OC1OC(CO)C(O)C(O)C1O)C(O)CO.[NH-]C1CCCCC1[NH-].[Pt+2] (stereo not given),growth inhibition,[5],-63.5%
O=C1C2C3C=CC(C2C(=O)N1CO)C1C2C(=O)N(CO)C(=O)C2C31 (stereo not given),growth inhibition,[5],2.2%
COc1ccc2c(c1C)CN1CCc3cc4c(cc3C1=C2)OCO4,growth inhibition,[1],17.4%
same,growth inhibition,[5],61.1%
Cc1cc(C)cc(NC(=O)c2ccccc2N)c1,growth inhibition,[1],-27.9%
same,growth inhibition,[5],-4.6%
Clc1ccc(C=NCCN=Cc2ccc(Cl)c(Cl)c2)cc1Cl,growth inhibition,[1],-20.3%
same,growth inhibition,[5],-9.3%
CCOC(=O)CC(=O)c1ccccc1,growth inhibition,[2],8.9% and -0.85%
same,growth inhibition,[3],10.8% and 11.1%
same,growth inhibition,[4],13.8% and -12.7%
N=C(N)c1ccc(N=Nc2c(O)ccc3cc(O)ccc23)cc1,growth inhibition,[5],-27.5%
CCCCCCC(=O)CCCCCCCCCCCCC(=O)OC,growth inhibition,[1],-1.65%
same,growth inhibition,[5],12.7%
O=C1c2ccccc2C(=O)N1/N=C/c1cc(Br)ccc1O,growth inhibition,[1],-4.35%
same,growth inhibition,[5],10.4%
N=C(N)c1ccc(N=NNc2ccc(C(=N)N)cc2)cc1,growth inhibition,[5],84% (active)
N#C/C(=C/c1ccccc1Cl)C(N)=O,growth inhibition,[1],-7.05%
same,growth inhibition,[5],6.15%
O=C(O)/C=C/C(=O)Nc1cc(Cl)c(Cl)cc1Cl,growth inhibition,[1],-3.25%
same,growth inhibition,[5],-10.9%
Cc1c(Cl)cccc1NCN1C(=O)c2ccccc2C1=O,growth inhibition,[1],-6.6%
same,growth inhibition,[5],31.5%
[Cl][Sn]([CH2][Sn]([Cl])([c]1ccccc1)[c]1ccccc1)([c]1ccccc1)[c]1ccccc1,growth inhibition,[5],82.2% (active)
COc1cccc(CNc2ccc(SC)cc2)c1OC,growth inhibition,[1],12.9%
same,growth inhibition,[5],18.9%
Nc1nc([Se]c2nc(N)nc3c2ncn3C2OC(CO)C(O)C2O)c2ncn(C3OC(CO)C(O)C3O)c2n1 (stereo not given),growth inhibition,[5],-32.2%
[Br][Sn]([CH2][Sn]([Br])([c]1ccccc1)[c]1ccccc1)([c]1ccccc1)[c]1ccccc1,growth inhibition,[5],81.8% (active)
Cc1cccc(C)c1NC(=S)N(C)C,growth inhibition,[1],-7.3%
same,growth inhibition,[5],4.65%
CC(C)c1cc(C(=O)O)c(O)c(C(C)C)c1.CC(C)c1cc(C(=O)O)c(O)c(C(C)C)c1.[Cu],growth inhibition,[5],54.6%

# Source: PubChem BioAssay (NCI)
